# Measured values from PubChem BioAssay (NCI).
# This is part of a sample that, as a whole, favours compounds with a hit. Of some 83,000 tested, about 20% had one in any assay.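 Growth was measured after 48 h exposure to one concentration of compound in 96-well plates. Values under 10 count as active.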 Values without a mark were called inactive. Calls of active or inactive are those of the source.
# Columns and labels:
# Assay in all cases: NCI-60 one-dose screen, 48 h (100 = growth as untreated, 0 = no growth, -100 = all killed)
# Conditions in all cases: 10 µM unless noted
# DU-145 prostate = system: DU-145 prostate
# K-562 leukemia = system: K-562 leukemia
# MALME-3M melanoma = system: MALME-3M melanoma
# MDA-MB-231 breast = system: MDA-MB-231 breast
# RXF 393 renal = system: RXF 393 renal
# SF-268 CNS = system: SF-268 CNS
# SF-295 CNS = system: SF-295 CNS
# SF-539 CNS = system: SF-539 CNS
# UACC-257 melanoma = system: UACC-257 melanoma
# M14 melanoma = system: M14 melanoma
# HT29 colon = system: HT29 colon
# SNB-75 CNS = system: SNB-75 CNS
# SNB-19 CNS = system: SNB-19 CNS
# PC-3 prostate = system: PC-3 prostate
# SK-MEL-5 melanoma = system: SK-MEL-5 melanoma
# UACC-62 melanoma = system: UACC-62 melanoma
# LOX IMVI melanoma = system: LOX IMVI melanoma
# SK-MEL-28 melanoma = system: SK-MEL-28 melanoma
# U251 CNS = system: U251 CNS
SMILES,growth (DU-145 prostate),growth (K-562 leukemia),growth (MALME-3M melanoma),growth (MDA-MB-231 breast),growth (RXF 393 renal),growth (SF-268 CNS) [%],growth (SF-295 CNS),growth (SF-539 CNS),growth (UACC-257 melanoma),growth (M14 melanoma),growth (HT29 colon),growth (SNB-75 CNS),growth (SNB-19 CNS),growth (PC-3 prostate),growth (SK-MEL-5 melanoma),growth (UACC-62 melanoma),growth (LOX IMVI melanoma),growth (SK-MEL-28 melanoma),growth (U251 CNS)
N#Cc1c(Nc2ccc(N3CCOCC3)cc2)nc(SCC(=O)c2ccc(Br)cc2)nc1-c1ccccc1,106%,99.3%,111%,109%,126%,103,104%,98.7%,102%,97.3%,98.3%,97.7%,117%,86.1%,102%,104%,100%,104%,
CN(C)c1ccc(/C=C(\C#N)c2cc3ccccc3[nH]2)cc1,24.5%,14%,63.9%,31.9%,28.9%,39.8,8.98% (active),6.06% (active),57.1%,9.05% (active),5.51% (active),10.9%,29.5%,28.3%,13%,30.9%,27.6%,,17.4%
CNC(=O)c1cc(Oc2cccc3nc(NC(=O)Nc4cc(C(F)(F)F)ccc4Cl)ccc23)ccn1,78.6%,80.9%,69.2%,49.1%,73.7%,74.9,106%,32.6%,98.3%,95.1%,,68.9%,102%,96.5%,80.2%,96.3%,63.9%,92.4%,70.4%
CN1CCN(CCCOc2cccc3nc(Nc4ccc(F)c(F)c4)ccc23)CC1,7.31% (active),-41.5% (active),-64.8% (active),-69.9% (active),16.4%,26,-65% (active),-53.5% (active),-76.7% (active),-78.5% (active),-69.5% (active),-5.9% (active),-17.4% (active),-43.6% (active),-100% (active),-75.4% (active),-87.7% (active),-82.3% (active),-70.3% (active)
Cc1ccc(C(=O)c2ccc(CC(=O)N=Nc3c(O)[nH]c4ccc(Br)cc34)n2C)cc1,97.8%,83.5%,111%,88.4%,87%,87.7,99.1%,92.4%,105%,91.3%,105%,84%,89%,89.3%,95.9%,94.6%,88.9%,102%,92.6%
CN(Cc1cc(Br)cc(Br)c1O)Cc1cc(Br)cc(Br)c1O,54.8%,21.3%,73.2%,39.6%,55.4%,45.3,32.1%,39.5%,46.8%,37.3%,32.9%,61.5%,40.5%,39.5%,3.66% (active),18.8%,34.6%,74%,32.8%
CN1CCN(CC(=O)Nc2ccc3ncnc(Nc4ccc(Oc5cccc(C(F)(F)F)c5)c(Cl)c4)c3c2)CC1,23.9%,-27.3% (active),-77.1% (active),-58.1% (active),-78.6% (active),11.3,-44.7% (active),-84.5% (active),-56.1% (active),-86.5% (active),,68.8%,28.5%,42.9%,-58% (active),-28.8% (active),-94.6% (active),-89% (active),0.145% (active)
CC(C)(C)n1cc(-c2ccnc(NCCCNS(=O)(=O)c3ccc(C(F)(F)F)cc3)c2)c(-c2cccc(F)c2)n1,92.6%,30.9%,105%,93.8%,92.2%,87.2,94.7%,74.1%,94.4%,81.2%,16.5%,66.6%,86.5%,71.9%,78.9%,89.4%,73.6%,96.9%,67.6%
CCOC(=O)C#Cc1c(C(=O)OCC)nnn1Cc1ccc(C(F)(F)F)cc1,60.5%,3.87% (active),74.4%,88.1%,-7.11% (active),86.6,94.8%,43.3%,74.2%,30.5%,,62.3%,85.5%,64.5%,95.2%,80%,-68.3% (active),89.7%,93.7%
NS(=O)(=O)c1ccc(-c2cc(-c3nnc(SCC(=O)Nc4ccc(C(=O)/C=C/c5ccc(Cl)cc5)cc4)n3-c3ccccc3)c3ccccc3n2)cc1,95.7%,84.4%,101%,90.8%,93%,74.8,101%,92.3%,104%,97.7%,94.9%,54%,86.8%,79.8%,92.8%,71%,88%,97%,81.1%
N=C(N)c1ccc(-c2ccc(-c3cc(Cl)cc(Cl)c3)s2)nc1,1.39% (active),-4.72% (active),78.6%,61.1%,90.3%,88.4,57.1%,57.2%,106%,79.5%,13.2%,105%,64.5%,71.3%,94%,95.2%,-75.6% (active),108%,-36.1% (active)
C=C(C)[C@@H]1CC[C@]2(COC(C)=O)CC[C@]3(C)[C@H](CC[C@@H]4[C@@]5(C)CCCN(C(C)=O)C(C)(C)[C@@H]5CC[C@]43C)[C@@H]12,59.9%,0.971% (active),51%,45.2%,64.1%,90.9,104%,81%,60%,-65.9% (active),-7.38% (active),108%,84.6%,65.6%,84.6%,-2.48% (active),-98% (active),,6.47% (active)
COc1cc2nc3sc(C(=O)Nc4ccc(C(=O)OC(C)C)cc4)c(C(=O)Nc4ccc(Cl)cc4C)n3c(=O)c2cc1OC,13.2%,56.4%,43.9%,86.9%,83.8%,64.5,42%,104%,118%,77.7%,41.2%,48%,96.9%,30.2%,73%,67.6%,69.7%,101%,66.3%
CCN1C(=O)N(CC)C2C1NC(=S)N2/N=C/c1ccc(OC)cc1 (stereo unspecified),78.5%,20.1%,54.4%,69.5%,59.8%,71.8,42.1%,55.2%,61%,29.9%,8.46% (active),15.1%,52.8%,55.9%,43.3%,38.5%,49.2%,,40.3%
O=C(CCCCCCN1CC(=O)N2[C@H](c3ccc(Cl)cc3)c3[nH]c4ccccc4c3C[C@@H]2C1=O)NO,72.2%,25.2%,23%,68.9%,65.7%,85.1,85.6%,57%,36.4%,61.7%,67.5%,30.2%,69.6%,48.2%,43.8%,21%,27.1%,45.3%,53%
N[C@H]1CCC[C@@H]1NCCCCN1C(=O)c2cccc3cc([N+](=O)[O-])cc(c23)C1=O,29.9%,25.2%,73%,39.5%,44.1%,36.5,66.6%,38.1%,72.7%,76.8%,14.2%,46.7%,46.2%,40.7%,70.2%,72.2%,22.8%,93.6%,
